Screens (PubChem)
hcDAF12 agonist = H. contortus DAF-12 activation, primary screen; HEK293 hcDAF-12 lit1-tk-luc reporter, luminescence; 0% DMSO, 100% Δ7-dafachronic acid; activation, % at 6.8 µM; 370,000 tested, 1.4% active; AID 652067;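 active = activation above the mean of all tested compounds plus 3 SD, cut at about 5.5% in these data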;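 note: 100% = response to 3 µM Δ7-dafachronic acid high control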
ssDAF-12 act = activates DAF-12 receptor from parasite S. stercoralis. activation, % at 6.8 µM. HEK293 ssDAF-12/GRIP1 lit1-tk-luc reporter, luminescence; % of 3 µM dafachronic acid response. 370,000 tested, 1% active;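 active = activation above the mean over all tested compounds plus 3 SD, cut at about 0.9% in these data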;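 note: 0% = DMSO-only wells and 100% = 3 µM delta7-dafachronic acid wells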
DAX1 inh-1 = blocks DAX1 repression of SF-1 activated StAR promoter; HEK293T StAR-luciferase reporter, SF-1/DAX-1 repression relief; inhibition, % at 6.8 µM; 370,000 tested, 1.1% active;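 active = inhibition above the mean over all tested compounds plus 3 SD, cut at about 3.6% in these data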;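 note: 0% = DAX-1 cells with DMSO and 100% = cells lacking DAX-1 with DMSO; higher inhibition means more luminescence from relief of DAX-1 repression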
hgDAF12 agonist = agonists of H. glycines DAF-12 nuclear receptor | activation, % at 6.8 µM | 370,000 tested, 1.8% active | HEK293 GAL4-hgDAF12 UAS-luciferase reporter, agonist luminescence; normalized to butyrate control | AID 687014;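 active = activation above a cutoff set at the mean of all screened compounds plus 3 SD, cut at about 10% in these data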;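 note: 0% = DMSO wells and 100% = sodium butyrate wells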
DAX1 inh-2 = NR0B1 (DAX1) inhibition; P51843; HEK293 Gal4-DAX1 luciferase reporter, luminescence; inhibition, % at 6.75 µM; 340,000 tested, 0.99% active;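 active = inhibition above the mean over all tested compounds plus 3 SD, cut at about 4.2% in these data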;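 note: 0% = DAX1-transfected cells with DMSO and 100% = empty-vector control cells with DMSO; inhibition shows as a rise in luminescence from relieved DAX1 repression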
Target sequence (P51843 207-470 limits assumed): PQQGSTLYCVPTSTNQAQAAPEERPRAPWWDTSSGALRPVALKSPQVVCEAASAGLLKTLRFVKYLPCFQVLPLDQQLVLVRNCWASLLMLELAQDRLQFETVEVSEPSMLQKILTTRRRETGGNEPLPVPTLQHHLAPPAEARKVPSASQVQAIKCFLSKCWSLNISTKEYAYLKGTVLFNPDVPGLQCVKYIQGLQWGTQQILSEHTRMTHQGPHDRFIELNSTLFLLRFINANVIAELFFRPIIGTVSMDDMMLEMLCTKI
An asterisk follows results filed as active; · = not tested or not shown. The list is not random: actives were taken first. Their share in the collection is about 4.1%.

SMILES	hcDAF12 agonist	ssDAF-12 act	DAX1 inh-1	hgDAF12 agonist	DAX1 inh-2
Cc1cc2nc3ccc(N(C)C)cc3nc2cc1N	6.3*	1.1*	4.4*	9	3
O=C1COc2ccc(OCc3ccc(F)cc3)cc21	5	0	1	12*	1
Cc1ccc2c(CN3CCN(S(=O)(=O)/C=C/c4ccccc4)CC3)cc(=O)oc2c1	-2	-1	-1	-1	-1
C/C(=C\C(=O)Nc1nccs1)c1ccccc1	3	0	2	12*	0
O=C(COC(=O)c1ccccc1O)Nc1ccc2ccccc2c1	3	-1	0	0	-1
O=C(Nc1cc(-c2ccccc2)[nH]n1)c1ccccc1F	2	-1	2	12*	·
CCCCCCCCN1C(=O)[C@@H](CC(=O)NCCCOCCCC)C[C@@]2(C(=O)OC)C1=C[C@H](COCc1ccccc1)O[C@@H]2C	1	-2	-1	3	·
Cc1cccc(C)c1N1C(=O)c2ccccc2NC(=O)C1C(=O)NCCc1ccccc1 (stereo not drawn)	0	0	-1	0	·
O=C(NCCc1ccccc1)OCc1cn(-c2cccc(C(F)(F)F)c2)nn1	-1	-1	0	0	·
CCCCCCn1cc(CN2CC(N(C)CC)CS2(=O)=O)nn1 (stereo not drawn)	1	-2	3.7*	3	·
O=C(NCc1cccnc1)c1cc(-c2cccs2)on1	1	-1	-1	12*	2
CNCC(O)Cn1c2c(c3ccccc31)CCCC2 (stereo not drawn)	-2	6.8*	0	0	1
COC(=O)[C@H](Cc1ccccc1)NP(=O)(OC)[C@@H](C)NC(=O)OCc1ccccc1 (stereo partly drawn)	-5	-1	0	-2	·
O=C(O)c1ccc(NC(=S)Nc2ccc(S(=O)(=O)Nc3ccccn3)cc2)cc1	3	0	0	1	-1
CC(NC(=O)COC(=O)C1(C)CC1(Cl)Cl)c1ccccc1 (stereo not drawn)	-1	-1	3.6*	0	2
COCCCn1cc(CN2CC(N3CCN(CCN(C)C)CC3)CS2(=O)=O)nn1 (stereo not drawn)	4	0	4	0	·
Cc1cc(C)cc(C(=O)NC(CC(N)=O)c2ccc(NCCN3CCCC3)c([N+](=O)[O-])c2)c1 (stereo not drawn)	-2	-1	0	0	1
CC(=O)Nc1ccc(N=Cc2c(O)c(C(=O)Nc3ccccc3)cc3ccccc23)cc1	4	2.1*	1	1	·
COc1cccc(C(=O)N[C@@H](CC(C)C)C(=O)N2CCC[C@H]2C(=O)NCc2ccccc2)c1	0	-1	-1	4	·
C/C(=C\C(=O)N1CCc2ccccc21)C(=O)O	3	0	0	1	4.3*
O=C1CC(SC2=NCCS2)C(=O)N1c1ccc(Cl)cc1 (stereo not drawn)	0	1.4*	0	-3	-1
CNc1nc(-c2ccc3c(c2)CCN3C(=O)c2ccc(F)cc2)cs1	-1	-2	-1	1	0
Cc1ccnc(SCc2nc3ccccc3s2)n1	5.8*	0	2	9	3
NC(=O)C1CC(=O)N(c2ccc(OCc3ccc(F)cc3)cc2)C1 (stereo not drawn)	1	0	1	10	4.7*
CSc1ncnc2c1ncn2CCCN1CCN(c2ncccn2)CC1	0	-1	-1	-2	0
SMILES	hcDAF12 agonist	ssDAF-12 act	DAX1 inh-1	hgDAF12 agonist	DAX1 inh-2
O=C(O)c1ccccc1N/N=C/c1c(Sc2nnnn2-c2ccccc2)nc2ccccn2c1=O	-1	0	2	-2	0
NC(=O)/C(=C/c1ccc2c(c1)OCO2)NC(=O)c1ccco1	-1	-1	0	5	2
Cc1cc(C)c2nc3sc(C(=O)N4CCOCC4)c(N)c3cc2c1	5.7*	0	4.1*	1	-2
CCCCCCCCN1C(=O)[C@@H](CC(=O)N2CCSCC2)C[C@@]2(C(=O)OC)C1=C[C@H](C(C)(C)C)O[C@@H]2C	0	-1	-1	1	·
COc1ccccc1C(=O)NNC(=S)NC(=O)c1sc2ccccc2c1Cl	6.1*	1	1	4	0
COC(=O)[C@]12C[C@H](CC(=O)NCCC(C)C)C(=O)N(Cc3ccccc3)C1=C[C@H](C(C)(C)C)O[C@@H]2C	2	-1	-1	-1	·
COC(=O)[C@H](N[C@H](/C=C/c1ccccc1)[C@@H](O)Cc1ccccc1)c1ccccc1	-2	-1	-1	0	·
CC(=O)Nc1ccc(NCc2cccs2)cc1	-2	-1	0	-3	4.3*
CNC(=O)c1ccsc1NC(=O)c1sc2ccccc2c1Cl	2	-1	-1	4	1
COCc1nnc(NS(=O)(=O)c2ccc(C)cc2)s1	1	0	0	1	4.4*
CCN1CCN(Cc2ccc(OCc3ccccc3)cc2)CC1	3	-1	2	13*	2
Cc1cccc(NC(=O)Cn2c(O)c(N=NC(=O)c3ccccc3O)c3ccccc32)c1	6.0*	1	0	2	-1
Cc1ccc(/C(N)=N/OC(=O)c2ccc(Cl)cc2Cl)cc1	2	-1	0	-3	4.7*
Cc1cc(NC(=O)CSc2c[nH]c3ccccc23)no1	5	0	0	4	1
Cc1nc2c(C)cccn2c1/C(O)=C1\C(=O)C(=O)N(CCN(C)C)C1c1ccccc1 (stereo not drawn)	-2	1.0*	0	-1	5.8*
N#C/C(=C/c1ccc(N2CCCCC2)o1)c1cccc(F)c1	-1	0	4.4*	-4	1
COc1ccc(OCCOC(=O)Nc2ccccc2)cc1	1	-1	-1	2	0
Cc1c(C(=O)N(Cc2ccco2)Cc2cccs2)oc2ccccc12	0	1.1*	1	2	5.5*
COc1ccccc1N/C=C(\C#N)c1nc2ccccc2[nH]1	5	1.2*	0	1	0
Cc1csc(SC(C)C(=O)NCC2CCCCC2)n1 (stereo not drawn)	1	1.0*	0	-1	1
Nc1ccccc1SCC(=O)Nc1ccc2c(c1)OCO2	1	0	4.2*	5	0
CCCNC(=O)c1cc(-c2ccc(OC)cc2)on1	5	-1	2	10	1
CC(=O)c1sc(NC(=O)c2cccs2)nc1C	-1	-1	0	2	2
C=CCOc1nc(-c2ccccc2Cl)nc2ccccc12	2	1.4*	0	1	3
